The source made the active and inactive calls.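 How the source made its calls, unless noted: active means compounds that lower viability of the colon cancer cells in the luminescence readout, with no numeric limit stated; inactive means the rest.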 Positions of bridges follow the written chain, without caps; N, C: chain ends. Non-standard residues stand in square brackets, D forms with d. Residues, ends and D or L forms follow the SMILES beside them. hArg = N=C(N)NCCCC[C@H](N)C(=O)O; Mpa = O=C(O)CCS
How the values were obtained:
[1] = Wnt pathway potentiators raising nuclear beta-catenin – imaging, WNT3A-conditioned medium, mouse C2C12, NPC library, primary screen (AID 1117326; in the data active means nuclear beta-catenin stimulation mostly above about 4.2%, no sharp cut-off; inactive means mostly below about 10%; further: reference of the scale not given here); settings: stronger effect = higher value
[2] = stimulators of insulin release from INS-1E, primary screen, cell-based, 5 mM glucose, NPC library (AID 1117329;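 active means compound raises insulin release from rat beta cells at 5 mM glucose, no numeric limit stated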; further: reference of the scale not given here); settings: rat INS-1E insulin secretion, at 10 µM, stronger effect = higher value
[3] = growth inhibition of GSK3B-pretreated HCT116 cells – cell-based, CellTiter-Glo, 0.2 to 20 µM (AID 1117336;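 active means compounds lowering colon cancer cell viability after pretreatment blocking the GSK3B kinase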); settings: HCT116 viability after GSK3B inhibitor, at 20 µM, stronger effect = higher value
[4] = inhibition of endothelial tube formation, primary screen, imaging, VEGF stimulated, CD31 staining, tube area, NPC library (AID 1117340;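 active means compound that reduces growth-factor-driven endothelial tube area in a mixed cell culture, no cutoff stated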); settings: VEGF-stimulated ADSC/ECFC co-culture, at 10 µM, stronger effect = higher value
[5] = GLP1 release stimulators, primary, NCI-H716, NPC library (AID 1117341;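 active means compound raises GLP1 secretion from the human gut endocrine cells, with no numeric limit stated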; further: reference of the scale not given here); settings: NCI-H716 cells, at 10 µM, stronger effect = higher value
[6] = HCT116 colon cancer cell growth inhibition, primary screen, CellTiter-Glo luminescence, NPC library (AID 1117342;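 active means compounds that lower survival of HCT116 colon cancer cells in the luminescence readout, no numeric limit stated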); settings: at 20 µM (top of the series)
[7] = reduced SW480 viability measured with CellTiter-Glo, NPC library, primary (AID 1117343); settings: CellTiter-Glo luminescence; at 20 µM (top of the series)
[8] = NPC library primary testing for decreased DLD-1 cell viability via CellTiter-Glo (AID 1117346;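 active means compounds that lower survival of DLD-1 colon cancer cells in the luminescence readout, no cutoff given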); settings: DLD-1 viability, CellTiter-Glo luminescence; at 20 µM (top of the series)

| SMILES | nuclear beta-catenin stimulation ([1]; at 10 µM) | nuclear beta-catenin stimulation ([1]; stimulation, at 2 µM) [%] | insulin secretion stimulation [2] | viability decrease [3] | tube area decrease [4] | GLP1 secretion stimulation [5] | inhibition of viability [6] | viability decrease (inhibition) [7] | viability decrease (inhibition) [8] |
| --- | --- | --- | --- | --- | --- | --- | --- | --- | --- |
| CC(=O)O[C@@H]1C(=O)O[C@@H]2[C@H]1OC(=O)[C@@H]2OC(C)=O | 0.6% (inactive) | -1.1 | 2.4% (inactive) | 19.5% (inactive) | -1% (inactive) | -3.4% (inactive) | 22.9% (inactive) | 18.7% (inactive) | 4.6% (inactive) |
| O=C(O)[C@@H]1CSCN1 | 0% (inactive) | 0.2 | -2.5% (inactive) | -3.1% (inactive) | 16.2% (inactive) | -0.4% (inactive) | 3.3% (inactive) | 38.4% (inactive) | 11.6% (inactive) |
| CC(CC1c2ccccc2CCc2ccccc21)CN(C)C (stereo not drawn) | -1% (inactive) | 0.4 | 29.8% (active) | 34.8% (inactive) | 9.8% (inactive) | -1.9% (inactive) | 44.4% (active) | 84.4% (active) | 87.7% (active) |
| CC(CCc1ccc2c(c1)OCO2)NN (stereo not drawn) | 0.2% (inactive) | 0.2 | -2.2% (inactive) | 57.8% (active) | 23.7% (inactive) | 2.3% (inactive) | 84.6% (active) | 97.6% (active) | 17.7% (inactive) |
| CN=C(N)NC(=O)Nc1c(C)cccc1C | -1.8% (inactive) | -0.4 | -1.2% (inactive) | -12.4% (inactive) | -1.8% (inactive) | -0.6% (inactive) | 11.3% (inactive) | -1.5% (active) | -0.9% (inactive) |
| Cc1ccc(O)c(-n2nc3ccccc3n2)c1 | -0.7% (inactive) | -0.3 | -1.4% (inactive) | 8.75% (inactive) | -28.1% (inactive) | 4.2% (inactive) | -0.8% (inactive) | 40.7% (inactive) | 13.8% (inactive) |
| Cc1cc(=O)oc2cc(O[C@@H]3SC[C@@H](O)[C@H](O)[C@H]3O)ccc12 | -0.2% (inactive) | -1.9 | 1.1% (inactive) | -1.3% (inactive) | 13.6% (inactive) | 3.6% (inactive) | -1.1% (inactive) | -15.9% (inactive) | 15.4% (inactive) |
| NC(=O)[C@@H]1CSSCCC(=O)N[C@@H](CCCCN=C(N)N)C(=O)NCC(=O)N[C@@H](CC(=O)O)C(=O)N[C@@H](Cc2c[nH]c3ccccc23)C(=O)N2CCC[C@H]2C(=O)N1 ([Mpa][hArg]GDWPC-NH2; disulfide 1-7) | 3.6% (inactive) | 5.8 | 3.95% (inactive) | 19.6% (inactive) | 79.4% (active) | -2.7% (inactive) | 9.3% (inactive) | 0.7% (inactive) | 0.2% (inactive) |
| CC(=O)SCC(CC(=O)c1ccc(C)cc1)C(=O)O (stereo not drawn) | 0.5% (inactive) | -0.4 | 2.9% (inactive) | -5.5% (inactive) | -18.7% (inactive) | 1.4% (inactive) | -12.2% (inactive) | -19.1% (inactive) | -15.2% (inactive) |
| CCC(CN)=C(c1ccccc1)c1ccccc1 | -0.1% (inactive) | 0.1 | 29.4% (active) | 17.9% (inactive) | 7% (inactive) | 2.2% (inactive) | 78.6% (active) | 92% (active) | 55.1% (active) |
| Cc1[nH]cnc1-c1ccc(Cl)cc1 | 1.4% (inactive) | 1 | 0.25% (inactive) | 11.7% (inactive) | -1.2% (inactive) | 0.1% (inactive) | 17% (inactive) | -17.6% (inactive) | 3.8% (inactive) |
| CCOC(=O)OCC/C(SC(=O)OCC)=C(\C)N(C=O)Cc1cnc(C)nc1N | 1.8% (inactive) | 0.3 | 1.5% (inactive) | 2.5% (inactive) | -11% (inactive) | 2.9% (inactive) | -0.4% (inactive) | -22.7% (inactive) | -10.1% (inactive) |
| Cc1ncc(CO)c(CN)c1O | 1.3% (inactive) | 2.3 | 0.6% (inactive) | 4.25% (inactive) | -13.4% (inactive) | 0.1% (inactive) | -3.2% (inactive) | 91.3% (active) | 9.5% (inactive) |
| O=C(NCN1CCOCC1)c1cnccn1 | 1.4% (inactive) | 0.7 | 0.2% (inactive) | 15.3% (inactive) | 7.8% (inactive) | -2.9% (inactive) | 29.4% (inactive) | 40.1% (inactive) | 8.3% (inactive) |
| O=c1[nH]c(=O)n([C@H]2O[C@H](CO)[C@@H](O)[C@@H]2O)cc1/C=C\Br | 0.8% (inactive) | -0.6 | 3.5% (inactive) | -12.2% (inactive) | -20.7% (inactive) | 1.5% (inactive) | -27.5% (inactive) | -23.9% (inactive) | 2.6% (inactive) |
| CCc1nnc(NS(=O)(=O)c2ccc(N)cc2)s1 | -0.1% (inactive) | 2 | -0.8% (inactive) | 5.1% (inactive) | -5.1% (inactive) | -0.1% (inactive) | -13.8% (inactive) | 4.4% (inactive) | -18.9% (inactive) |

| SMILES | nuclear beta-catenin stimulation ([1]; at 10 µM) | nuclear beta-catenin stimulation ([1]; stimulation, at 2 µM) [%] | insulin secretion stimulation [2] | viability decrease [3] | tube area decrease [4] | GLP1 secretion stimulation [5] | inhibition of viability [6] | viability decrease (inhibition) [7] | viability decrease (inhibition) [8] |
| --- | --- | --- | --- | --- | --- | --- | --- | --- | --- |
| O=C(O)c1cc(=O)c2c3nc4ccccc4oc-3cc(=O)c2[nH]1 | -0.4% (inactive) | -0.7 | -0.1% (inactive) | 10.4% (inactive) | 16.6% (inactive) | -7.4% (inactive) | -31.1% (inactive) | 17.8% (inactive) | -15.6% (inactive) |
| C/C(=C(\CCO)SS/C(CCO)=C(\C)N(C=O)Cc1cnc(C)nc1N)N(C=O)Cc1cnc(C)nc1N | 0.2% (inactive) | -0.9 | 0.9% (inactive) | -14.3% (inactive) | -4.4% (inactive) | -0.7% (inactive) | 0.6% (inactive) | -11.8% (inactive) | 7.4% (inactive) |
| CC(=O)/C=C/C=C1/C2CCC(C2)C1(C)C (stereo not drawn) | 1.2% (inactive) | 3.3 | 0.6% (inactive) | -80% (inactive) | -0.7% (inactive) | 0.1% (inactive) | -1.1% (inactive) | 27% (inactive) | -15.2% (inactive) |
| CCCC(=O)O[C@]1(C(=O)COC(=O)CC)CC[C@H]2[C@@H]3CCC4=CC(=O)CC[C@]4(C)[C@H]3[C@@H](O)C[C@@]21C | -0.4% (inactive) | -2.3 | 0.8% (inactive) | -8.8% (inactive) | -9% (inactive) | 1.9% (inactive) | 6.6% (inactive) | -5.5% (inactive) | -2% (inactive) |
| CC(C)(C)NCC(O)COc1ccccc1OCC1CCCO1 (stereo not drawn) | -0.3% (inactive) | 2.1 | 5.4% (inactive) | -18.7% (inactive) | 34.3% (inactive) | -2.1% (inactive) | -6.3% (inactive) | 30% (inactive) | -6.9% (inactive) |
| Cc1cccc(C)c1OCC(=O)N[C@@H](Cc1ccccc1)[C@@H](O)C[C@H](Cc1ccccc1)NC(=O)[C@H](C(C)C)N1CCCNC1=O | 2% (inactive) | -0.1 | 2.4% (inactive) | 67.4% (active) | 2% (inactive) | 1.5% (inactive) | 43.5% (inactive) | 80.2% (active) | 73.5% (active) |
| CCN(CC)CCNC(=O)COc1ccc(Cl)cc1 | -2.4% (inactive) | -0.4 | 0.9% (inactive) | -9.5% (inactive) | -3.5% (inactive) | -4.5% (inactive) | 22.7% (inactive) | 34.2% (inactive) | 0.6% (inactive) |
| CCOc1ncc(F)c(=O)[nH]1 | -1% (inactive) | -1.1 | 2.9% (inactive) | 0.7% (inactive) | 0.1% (inactive) | 2.1% (inactive) | 2.4% (inactive) | 3% (inactive) | -4.2% (inactive) |
| COC(=O)c1cc(Cl)ccc1NS(=O)(=O)C(F)(F)F | -1.2% (inactive) | -1.2 | 1.8% (inactive) | 17.5% (inactive) | -6.9% (inactive) | -0.4% (inactive) | 8.93% (inactive) | 30.2% (inactive) | -4.9% (inactive) |
| Nc1ccc(O)cc1 | 18.2% (inactive) | 2 | 1% (inactive) | 99.1% (active) | 60.9% (active) | -3.8% (inactive) | 99.3% (active) | 102% (active) | 62.6% (active) |
| COc1ccc(C=CC(=O)O)cc1 | -1.4% (inactive) | 0 | 1% (inactive) | -39% (inactive) | 4.7% (inactive) | -4.2% (inactive) | 2.2% (inactive) | -6.4% (inactive) | -5.9% (inactive) |
| CC(C)(C)CC(C)(C)c1ccc(O)c(-n2nc3ccccc3n2)c1 | 1.5% (inactive) | 1.1 | -1% (inactive) | 13.1% (inactive) | 23.9% (inactive) | -1.5% (inactive) | -8.9% (inactive) | 82.6% (active) | 22.1% (inactive) |
| CC(C)CCC[C@@H](C)[C@H]1CC[C@H]2[C@@H]3CC[C@H]4C[C@@H](O)CC[C@]4(C)[C@@H]3CC[C@]12C | 0% (inactive) | 0.5 | 1.1% (inactive) | 1.6% (inactive) | -1.6% (inactive) | -1.9% (inactive) | -2.8% (inactive) | -7.2% (inactive) | -8.7% (inactive) |
| C#CC(C)(CC)OC(=O)c1ccccc1C(=O)O (stereo not drawn) | 3.1% (inactive) | 1.3 | -0.2% (inactive) | -19% (inactive) | -5.2% (inactive) | 3.4% (inactive) | 5.2% (inactive) | 11.9% (inactive) | -12.1% (inactive) |
| CN(CC1(C)CCCO1)S(=O)(=O)c1ccc(Cl)c(S(N)(=O)=O)c1 (stereo not drawn) | -0.8% (inactive) | -1.9 | 2% (inactive) | -0.1% (inactive) | -8.9% (inactive) | 2.8% (inactive) | 12.4% (inactive) | -9.7% (inactive) | 2.2% (inactive) |
| CCCCN(CCN(CCCC)C(=O)N1CCOCC1)C(=O)N1CCOCC1 | 1.4% (inactive) | 1 | 1.1% (inactive) | -64.8% (inactive) | 17.8% (inactive) | 0.9% (inactive) | 25.7% (inactive) | 2.8% (inactive) | 24.1% (inactive) |
